Test results taken from PubChem BioAssay (EPA / NIEHS).
Records with an inconclusive call do not appear. Calls of active or inactive are those of the source. The calls were made as follows, unless noted: active = hit-call score of the fitted dose curve at least 0.9, where 1 is the maximum; inconclusive = response in the unintended direction; inactive = score below 0.9.

Tests used:
[1] = biological target: Nuclear receptor subfamily 1 group I member 3 (Homo sapiens) (UniProt Q14994); assay: ATG_CAR_TRANS: Attagene TRANS-FACTORIAL HepG2 Assay for human Constitutive Androstane Receptor (CAR) (AID 2282969); settings: HepG2 Attagene TRANS-FACTORIAL CAR reporter;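 also: activators raise reporter mRNA above DMSO so AC50 marks induction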
In short: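 Signal is reporter mRNA induction relative to DMSO, measured 24 h after dosing by RT-PCR with fluorescent primer extension and capillary electrophoresis. Human HepG2 liver cells carried transiently transfected chimeric NR-Gal4/GAL4-UAS reporter constructs.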

[2] = biological target: X-box-binding protein 1 (Homo sapiens) (UniProt P17861); assay: ATG_Xbp1_CIS: Attagene CIS-FACTORIAL HepG2 Assay for human X-box Binding Protein 1 (XBP1) (AID 2282972; active = hit-call score of the fitted dose curve at least 0.9, where 1 is the maximum; inactive = score below 0.9); settings: HepG2 XBP1 cis-element reporter, Attagene multiplex; actives raise or lower the signal
In short: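 Read-out: fluorescent reporter mRNA fragments resolved by capillary electrophoresis after RT-PCR. Human HepG2 liver cells carried transfected cis-promoter reporter units and were exposed to chemicals for 24 hours. Gain or loss of signal fitted relative to DMSO baseline.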

[3] = ATG_M_19_TRANS: Attagene TRANS-FACTORIAL HepG2 Assay for M19 Transcription Factor (Internal Marker) (AID 2282974); settings: HepG2 Attagene TRANS-FACTORIAL M19 internal marker reporter
In short: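 HepG2 transiently transfected with GAL4-UAS multiplex reporter constructs, exposed 24 h; reporter RNA quantified by RT-PCR, 6-FAM labeling, HpaI digestion and capillary electrophoresis; internal background marker fitted upward versus DMSO.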

[4] = biological target: Glucocorticoid receptor (Homo sapiens) (UniProt P04150); assay: ATG_GR_TRANS: Attagene TRANS-FACTORIAL HepG2 Assay for human Glucocorticoid Receptor (GR) (AID 2282978); settings: HepG2 Attagene TRANS GR reporter, mRNA transcription;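 also: activators score as hits since higher reporter transcript over DMSO is fitted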
In short: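 HepG2 cells transiently transfected with GAL4-UAS reporter units and exogenous GR-Gal4 chimera, dosed 24 h. Reporter mRNA by RT-PCR, FAM labeling, HpaI digest and capillary electrophoresis; gain-of-signal fit versus DMSO.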

[5] = biological target: Bile acid receptor (Homo sapiens) (UniProt Q96RI1); assay: ATG_FXR_TRANS: Attagene TRANS-FACTORIAL HepG2 Assay for Farnesoid X Receptor (FXR) (AID 2282979); settings: HepG2 Attagene TRANS FXR-GAL4 reporter transcription;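 also: hits raise reporter mRNA above DMSO so AC50 marks FXR activation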
In short: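 Transient transfection of HepG2 with multiplexed GAL4-UAS reporter units; exogenous FXR-GAL4 chimera. Dose 24 h → TriZol RNA → oligo(dT) RT → PCR, 6-FAM primer extension, HpaI cut → CE. Gain vs DMSO.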

[6] = biological target: Oxysterols receptor LXR-beta (Homo sapiens) (UniProt P55055); assay: ATG_LXRb_TRANS: Attagene TRANS-FACTORIAL HepG2 Assay for human Liver X Receptor beta (LXRb) (AID 2282981); settings: HepG2 Attagene TRANS GAL4-LXRb reporter, mRNA
In short: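 After 24 h of chemical treatment, transfected HepG2 cells yield total RNA; reporter cDNA is PCR-amplified, FAM-labelled, HpaI-cut and run on capillary electrophoresis. Signal reflects chimeric LXRb-Gal4 activity on GAL4-UAS reporters.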

[7] = biological target: Hepatocyte nuclear factor 4-alpha (Homo sapiens) (UniProt P41235); assay: ATG_HNF4a_TRANS: Attagene TRANS-FACTORIAL HepG2 Assay for human Hepatocyte Nuclear Factor 4 alpha (HNF4a) (AID 2282982); settings: HepG2 HNF4a transactivation reporter, mRNA readout
In short: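 Multiplexed reporter assay: transfected HepG2, 24 h exposure, total RNA → oligo(dT) RT → PCR → 6-FAM extension → HpaI digest → CE fluorescence. DMSO = negative control.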

[8] = ATG_M_06_TRANS: Attagene TRANS-FACTORIAL HepG2 Assay for M06 Transcription Factor (Internal Marker) (AID 2282983); settings: HepG2 Attagene TRANS M06 internal marker reporter;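 also: reporter transcript level by RT-PCR then capillary electrophoresis fluorescence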
In short: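 Background control endpoint: reporter mRNA from transiently transfected HepG2 after 24 h dosing, detected by RT-PCR with capillary electrophoresis fluorescence. Analysed for gain versus DMSO.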

[9] = ATG_M_32_TRANS: Attagene TRANS-FACTORIAL HepG2 Assay for M32 Transcription Factor (Internal Marker) (AID 2282984); settings: HepG2 Attagene TRANS M32 internal marker reporter;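 also: transcript level of a background control reporter unit measured by RT-PCR and capillary electrophoresis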
In short: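 Cell-based TRANS-format assay in HepG2: exogenous chimeric GAL4 reporter units transiently expressed, compounds applied 24 h. Reporter mRNA detected by RT-PCR plus capillary electrophoresis; this readout is an internal background marker.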

[10] = biological target: Nuclear receptor subfamily 4 group A member 2 (Homo sapiens) (UniProt P43354); assay: ATG_NURR1_TRANS: Attagene TRANS-FACTORIAL HepG2 Assay for human Nuclear Receptor Related Protein 1 (NURR1) (AID 2282985); settings: HepG2 Attagene TRANS reporter, mRNA readout
In short: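 Measures transcriptional activation by an exogenous NR-Gal4 chimera in transfected HepG2 liver cells. After 24 h, reporter RNA is reverse-transcribed, amplified and resolved by capillary electrophoresis; DMSO defines baseline.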

[11] = biological target: Transcriptional activator Myb (Homo sapiens) (UniProt P10242); assay: ATG_Myb_CIS: Attagene CIS-FACTORIAL HepG2 Assay for human Myeloblastosis (Myb) Proto-Oncogene Transcription Factor (AID 2282986; active = hit-call score of the fitted dose curve at least 0.9, where 1 is the maximum; inactive = score below 0.9); settings: HepG2 Attagene CIS-FACTORIAL Myb reporter transcription; actives raise or lower the signal
In short: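 Transiently transfected HepG2 cells carrying a multiplexed cis-promoter reporter set report endogenous Myb activity after 24 h compound exposure. Reporter mRNA is read by RT-PCR with capillary electrophoresis of fluorescent products, fitted bidirectionally against DMSO.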

[12] = biological target: Nuclear respiratory factor 1 (Homo sapiens) (UniProt Q16656); assay: ATG_NRF1_CIS: Attagene CIS-FACTORIAL HepG2 Assay for human Nuclear Respiratory Factor 1 (NRF1) Orphan Gene (AID 2282987; active = hit-call score of the fitted dose curve at least 0.9, where 1 is the maximum; inactive = score below 0.9); settings: HepG2 NRF1 cis-element reporter, Attagene multiplex; actives raise or lower the signal
In short: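 HepG2 cells transiently transfected with multiple cis-regulated reporter units, exposed 24 h. Reporter mRNAs measured by RT-PCR, fluorescent labelling, HpaI digestion and capillary electrophoresis; bidirectional fitting against DMSO.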

[13] = ATG_VDRE_CIS: Attagene CIS-FACTORIAL HepG2 Assay for human Vitamin D Receptor Element (VDRE) (AID 2282968; active = hit-call score of the fitted dose curve at least 0.9, where 1 is the maximum; inactive = score below 0.9); settings: HepG2 VDRE cis-reporter transcription, actives raise or lower the signal
In short: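 Measures endogenous factor activity through cis-element-driven reporter transcripts in transiently transfected HepG2. Cells are treated 24 h; reporter mRNA is quantified by RT-PCR and capillary electrophoresis; fitting is bidirectional.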

[14] = ATG_TGFb_CIS: Attagene CIS-FACTORIAL HepG2 Assay for human Transforming Growth Factor (TGF) (AID 2282967; active = hit-call score of the fitted dose curve at least 0.9, where 1 is the maximum; inactive = score below 0.9); settings: HepG2 Attagene CIS TGFb reporter, mRNA transcription; actives raise or lower the signal
In short: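 HepG2 cells transiently transfected with cis-promoter-driven multiplexed reporter units; 24 h compound exposure. Reporter mRNA measured by RT-PCR, 6-FAM labeling, HpaI digestion and capillary electrophoresis; bidirectional fit versus DMSO baseline.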

[15] = ATG_GAL4_TRANS: Attagene TRANS-FACTORIAL HepG2 Assay for GAL4 (Internal Marker) (AID 2282976); settings: HepG2 Attagene TRANS GAL4 internal marker reporter
In short: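 First, HepG2 cells were transfected with reporter units under GAL4-UAS control. Next, they were treated with chemical for 24 h. Finally, RNA was reverse-transcribed, PCR-amplified, FAM-labelled and resolved by capillary electrophoresis, with induction scored against DMSO.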

[16] = biological target: Oxysterols receptor LXR-alpha (Homo sapiens) (UniProt Q13133); assay: ATG_LXRa_TRANS: Attagene TRANS-FACTORIAL HepG2 Assay for human Liver X Receptor alpha (LXRa) (AID 2282980); settings: HepG2 Attagene TRANS reporter, LXRa transactivation
In short: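 Transfect HepG2 with GAL4-UAS multiplex reporter constructs (TRANS format, chimeric receptor-GAL4); treat 24 h; extract RNA, reverse-transcribe, PCR-amplify, FAM-label, HpaI-digest; resolve fragments by capillary electrophoresis. Upward response vs DMSO.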

Transcriptional activator Myb (Homo sapiens), sequence (P10242 whole entry, looked up): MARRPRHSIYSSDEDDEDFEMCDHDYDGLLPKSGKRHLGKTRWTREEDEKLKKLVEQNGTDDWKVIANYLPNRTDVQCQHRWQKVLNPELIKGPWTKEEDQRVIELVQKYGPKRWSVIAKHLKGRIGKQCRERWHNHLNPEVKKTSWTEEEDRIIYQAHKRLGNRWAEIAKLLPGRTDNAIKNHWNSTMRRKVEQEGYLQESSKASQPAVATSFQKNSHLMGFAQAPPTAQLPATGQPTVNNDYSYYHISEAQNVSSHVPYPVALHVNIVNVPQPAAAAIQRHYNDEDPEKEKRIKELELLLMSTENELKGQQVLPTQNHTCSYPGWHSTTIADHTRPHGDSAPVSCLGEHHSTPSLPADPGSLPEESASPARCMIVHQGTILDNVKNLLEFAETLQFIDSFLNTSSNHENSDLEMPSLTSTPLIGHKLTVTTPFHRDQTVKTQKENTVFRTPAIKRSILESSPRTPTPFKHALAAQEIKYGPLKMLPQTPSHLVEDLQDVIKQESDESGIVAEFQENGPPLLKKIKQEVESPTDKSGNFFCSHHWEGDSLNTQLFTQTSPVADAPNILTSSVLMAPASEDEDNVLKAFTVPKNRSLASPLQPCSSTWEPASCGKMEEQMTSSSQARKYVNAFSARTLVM
Oxysterols receptor LXR-alpha (Homo sapiens), sequence (Q13133 whole entry, looked up, the tested form may be a part): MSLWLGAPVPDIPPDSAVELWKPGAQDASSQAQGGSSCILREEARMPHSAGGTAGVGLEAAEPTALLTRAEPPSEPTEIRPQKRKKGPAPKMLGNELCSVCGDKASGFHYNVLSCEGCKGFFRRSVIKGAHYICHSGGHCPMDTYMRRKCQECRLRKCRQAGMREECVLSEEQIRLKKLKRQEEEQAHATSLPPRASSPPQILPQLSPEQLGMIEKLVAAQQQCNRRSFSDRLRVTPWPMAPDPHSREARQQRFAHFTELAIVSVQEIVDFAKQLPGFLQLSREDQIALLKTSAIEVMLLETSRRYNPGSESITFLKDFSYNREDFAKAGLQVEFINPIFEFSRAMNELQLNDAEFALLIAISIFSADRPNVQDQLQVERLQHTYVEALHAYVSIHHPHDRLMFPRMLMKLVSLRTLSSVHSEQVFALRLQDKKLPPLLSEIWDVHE
Bile acid receptor (Homo sapiens), sequence (Q96RI1 whole entry, looked up, the tested form may be a part): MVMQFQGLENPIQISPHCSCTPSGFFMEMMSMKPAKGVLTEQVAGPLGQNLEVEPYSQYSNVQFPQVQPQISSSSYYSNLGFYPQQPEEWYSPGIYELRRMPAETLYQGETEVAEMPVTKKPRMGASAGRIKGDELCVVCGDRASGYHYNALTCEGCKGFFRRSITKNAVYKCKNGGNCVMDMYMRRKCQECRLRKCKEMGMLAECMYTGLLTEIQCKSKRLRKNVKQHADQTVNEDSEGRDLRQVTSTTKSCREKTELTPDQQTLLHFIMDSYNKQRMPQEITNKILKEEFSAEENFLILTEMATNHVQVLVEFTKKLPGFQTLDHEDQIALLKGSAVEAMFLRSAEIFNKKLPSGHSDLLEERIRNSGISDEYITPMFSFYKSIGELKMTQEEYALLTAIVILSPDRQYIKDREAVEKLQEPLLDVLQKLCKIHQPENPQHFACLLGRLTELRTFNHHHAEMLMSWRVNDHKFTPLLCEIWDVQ
Hepatocyte nuclear factor 4-alpha (Homo sapiens), sequence (P41235 whole entry, looked up): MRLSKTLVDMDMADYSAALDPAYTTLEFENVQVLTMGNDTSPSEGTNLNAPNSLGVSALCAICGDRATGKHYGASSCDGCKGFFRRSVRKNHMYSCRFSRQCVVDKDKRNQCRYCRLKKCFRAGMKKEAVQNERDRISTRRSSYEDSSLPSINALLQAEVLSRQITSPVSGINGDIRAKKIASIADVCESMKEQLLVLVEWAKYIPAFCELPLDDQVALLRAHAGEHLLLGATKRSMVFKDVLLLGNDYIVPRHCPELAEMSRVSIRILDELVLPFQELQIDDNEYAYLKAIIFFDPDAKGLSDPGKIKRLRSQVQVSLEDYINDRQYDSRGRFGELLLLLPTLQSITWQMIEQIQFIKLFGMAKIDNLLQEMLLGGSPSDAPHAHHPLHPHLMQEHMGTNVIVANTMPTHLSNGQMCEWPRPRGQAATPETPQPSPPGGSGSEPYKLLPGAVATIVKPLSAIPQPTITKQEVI
Glucocorticoid receptor (Homo sapiens), sequence (P04150 whole entry, looked up, the tested form may be a part): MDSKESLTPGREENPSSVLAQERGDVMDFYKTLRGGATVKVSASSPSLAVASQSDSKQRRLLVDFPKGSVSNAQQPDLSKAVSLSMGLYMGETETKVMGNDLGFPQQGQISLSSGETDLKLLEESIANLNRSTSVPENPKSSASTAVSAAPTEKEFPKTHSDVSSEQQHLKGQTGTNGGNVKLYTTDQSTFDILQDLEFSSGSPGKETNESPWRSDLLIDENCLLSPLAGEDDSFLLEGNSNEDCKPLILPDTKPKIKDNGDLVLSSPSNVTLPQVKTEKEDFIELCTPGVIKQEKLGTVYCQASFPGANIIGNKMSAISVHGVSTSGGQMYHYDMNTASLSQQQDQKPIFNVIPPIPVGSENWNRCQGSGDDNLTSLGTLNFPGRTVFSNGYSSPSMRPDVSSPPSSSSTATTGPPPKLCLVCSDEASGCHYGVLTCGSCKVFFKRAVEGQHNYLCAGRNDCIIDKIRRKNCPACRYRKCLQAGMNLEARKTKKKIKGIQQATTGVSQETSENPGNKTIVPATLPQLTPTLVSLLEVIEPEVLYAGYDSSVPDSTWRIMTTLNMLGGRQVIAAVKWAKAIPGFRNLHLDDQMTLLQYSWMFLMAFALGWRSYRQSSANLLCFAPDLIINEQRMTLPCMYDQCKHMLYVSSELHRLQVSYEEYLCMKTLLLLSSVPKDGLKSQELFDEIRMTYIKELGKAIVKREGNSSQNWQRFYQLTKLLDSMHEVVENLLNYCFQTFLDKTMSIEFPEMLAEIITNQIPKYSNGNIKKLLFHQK
Nuclear receptor subfamily 4 group A member 2 (Homo sapiens), sequence (P43354 whole entry, looked up, the tested form may be a part): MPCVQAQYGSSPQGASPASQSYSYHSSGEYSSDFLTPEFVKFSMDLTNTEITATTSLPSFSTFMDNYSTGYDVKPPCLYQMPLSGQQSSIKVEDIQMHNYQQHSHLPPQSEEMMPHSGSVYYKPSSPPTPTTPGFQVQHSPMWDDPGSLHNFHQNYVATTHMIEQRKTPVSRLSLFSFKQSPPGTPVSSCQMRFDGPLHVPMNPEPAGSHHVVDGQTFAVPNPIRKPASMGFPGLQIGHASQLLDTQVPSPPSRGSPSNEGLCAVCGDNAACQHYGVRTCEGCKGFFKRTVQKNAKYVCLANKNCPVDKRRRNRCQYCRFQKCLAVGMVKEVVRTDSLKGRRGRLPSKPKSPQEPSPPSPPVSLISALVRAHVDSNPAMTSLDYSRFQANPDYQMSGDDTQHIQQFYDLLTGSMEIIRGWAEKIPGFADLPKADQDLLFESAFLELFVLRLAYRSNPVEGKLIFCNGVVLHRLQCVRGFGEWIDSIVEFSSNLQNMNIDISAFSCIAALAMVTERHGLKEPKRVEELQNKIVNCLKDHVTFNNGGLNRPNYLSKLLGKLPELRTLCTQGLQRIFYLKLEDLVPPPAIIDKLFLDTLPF
X-box-binding protein 1 (Homo sapiens), sequence (P17861 whole entry, looked up, the tested form may be a part): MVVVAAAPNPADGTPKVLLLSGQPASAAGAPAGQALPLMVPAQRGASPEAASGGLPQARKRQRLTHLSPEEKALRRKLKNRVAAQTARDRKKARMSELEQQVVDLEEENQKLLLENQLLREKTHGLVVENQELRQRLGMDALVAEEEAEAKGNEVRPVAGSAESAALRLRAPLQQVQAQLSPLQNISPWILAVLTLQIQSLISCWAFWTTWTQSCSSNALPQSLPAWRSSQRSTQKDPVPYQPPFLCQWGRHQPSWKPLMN
Nuclear respiratory factor 1 (Homo sapiens), sequence (Q16656 whole entry, looked up): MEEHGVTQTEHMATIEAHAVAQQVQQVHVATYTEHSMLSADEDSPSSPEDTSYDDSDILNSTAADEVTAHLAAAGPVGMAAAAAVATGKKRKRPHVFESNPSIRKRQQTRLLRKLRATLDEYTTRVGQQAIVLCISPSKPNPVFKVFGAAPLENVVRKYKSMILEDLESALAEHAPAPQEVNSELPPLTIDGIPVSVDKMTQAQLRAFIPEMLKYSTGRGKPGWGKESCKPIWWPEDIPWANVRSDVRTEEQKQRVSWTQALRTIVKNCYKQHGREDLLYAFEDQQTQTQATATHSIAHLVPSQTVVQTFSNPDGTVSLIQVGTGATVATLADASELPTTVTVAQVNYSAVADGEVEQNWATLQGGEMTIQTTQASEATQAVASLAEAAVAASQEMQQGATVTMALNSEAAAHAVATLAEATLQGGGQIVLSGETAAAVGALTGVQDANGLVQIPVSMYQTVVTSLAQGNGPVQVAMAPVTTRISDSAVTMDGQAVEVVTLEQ
Oxysterols receptor LXR-beta (Homo sapiens), sequence (P55055 whole entry, looked up, the tested form may be a part): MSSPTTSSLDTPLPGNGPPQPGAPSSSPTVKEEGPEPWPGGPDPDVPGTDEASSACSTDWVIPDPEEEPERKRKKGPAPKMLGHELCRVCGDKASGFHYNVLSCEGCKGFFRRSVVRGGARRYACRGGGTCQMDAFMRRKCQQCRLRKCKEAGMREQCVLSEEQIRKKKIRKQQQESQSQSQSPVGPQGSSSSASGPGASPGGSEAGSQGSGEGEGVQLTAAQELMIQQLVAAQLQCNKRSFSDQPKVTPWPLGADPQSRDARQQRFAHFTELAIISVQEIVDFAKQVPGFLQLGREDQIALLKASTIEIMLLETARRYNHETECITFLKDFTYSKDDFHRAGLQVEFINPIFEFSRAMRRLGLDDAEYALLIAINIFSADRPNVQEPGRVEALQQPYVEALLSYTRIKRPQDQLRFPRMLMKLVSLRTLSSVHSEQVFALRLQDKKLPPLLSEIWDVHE
Nuclear receptor subfamily 1 group I member 3 (Homo sapiens), sequence (Q14994 whole entry, looked up, the tested form may be a part): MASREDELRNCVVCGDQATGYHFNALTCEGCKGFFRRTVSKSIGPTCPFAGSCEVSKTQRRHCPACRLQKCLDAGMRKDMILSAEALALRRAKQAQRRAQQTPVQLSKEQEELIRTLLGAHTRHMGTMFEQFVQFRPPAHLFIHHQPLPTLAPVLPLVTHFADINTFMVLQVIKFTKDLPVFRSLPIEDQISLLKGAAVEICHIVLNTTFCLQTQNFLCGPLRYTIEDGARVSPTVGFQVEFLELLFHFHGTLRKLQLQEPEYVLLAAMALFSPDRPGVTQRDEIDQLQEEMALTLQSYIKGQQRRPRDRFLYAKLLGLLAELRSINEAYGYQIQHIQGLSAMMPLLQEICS

SMILES | outcome [1] | outcome [2] | outcome [3] | outcome [4] | outcome [5] | outcome [6] | outcome [7] | outcome [8] | outcome [9] | outcome [10] | outcome [11] | outcome [12] | outcome [13] | AC50 [2] | AC50 [12] | outcome [14] | outcome [15] | outcome [16]
Cc1cc(C)nc(NS(=O)(=O)c2ccc(N)cc2)n1 | inactive | inactive | inactive | inactive | inactive | inactive | inactive | inactive | inactive | inactive | inactive | inactive | – | – | – | – | – | –
CCCOC(=O)c1c(Cl)c(Cl)c(Cl)c(Cl)c1C(=O)OCCC | inactive | – | inactive | – | – | – | – | inactive | inactive | inactive | inactive | – | inactive | 130 µM (active) | 146 µM (active) | – | – | –
Nc1ccc(Cl)c([N+](=O)[O-])c1 | – | inactive | inactive | inactive | – | – | inactive | inactive | inactive | inactive | inactive | inactive | inactive | – | – | inactive | inactive | –
C=Cc1ccc(C(C)(C)C)cc1 | inactive | inactive | inactive | – | inactive | – | – | – | – | inactive | inactive | inactive | – | – | – | – | inactive | –
C=CCCCCCCCCCC | inactive | inactive | inactive | – | – | inactive | inactive | – | inactive | inactive | inactive | inactive | – | – | – | – | inactive | inactive
CCC(=O)O[C@@H]1C[C@H]2CC[C@]1(C)C2(C)C | inactive | inactive | inactive | inactive | – | inactive | – | – | inactive | – | inactive | inactive | inactive | – | – | inactive | inactive | –
CCCC(=O)OC(C)(C)Cc1ccccc1 | inactive | inactive | inactive | inactive | – | – | inactive | – | inactive | inactive | inactive | inactive | inactive | – | – | inactive | inactive | –
CCCSc1ccc2nc(NC(=O)OC)[nH]c2c1 | – | inactive | inactive | inactive | – | inactive | – | inactive | inactive | – | inactive | inactive | inactive | – | – | inactive | – | –
Cc1c(Cl)cccc1[N+](=O)[O-] | – | inactive | inactive | – | – | – | inactive | – | – | – | inactive | inactive | inactive | – | – | inactive | – | –
CN(C)c1cccc(O)c1 | inactive | inactive | inactive | inactive | – | inactive | – | – | inactive | inactive | inactive | – | inactive | – | – | inactive | inactive | inactive
O=C(O)COCC(=O)O | inactive | inactive | – | – | inactive | inactive | inactive | inactive | – | – | inactive | inactive | inactive | – | – | inactive | inactive | inactive
COc1ccc(CCC(C)=O)cc1 | – | inactive | inactive | – | inactive | inactive | – | – | inactive | – | inactive | – | inactive | – | – | inactive | inactive | inactive
CCCCCCCCCCCCN1CCCCCC1=O | inactive | – | – | inactive | inactive | inactive | inactive | inactive | – | – | inactive | inactive | inactive | 14.5 µM (active) | – | inactive | – | inactive
Cc1ccc(N)c(S(=O)(=O)O)c1 | – | inactive | – | – | inactive | inactive | inactive | inactive | – | – | inactive | – | inactive | – | – | – | – | inactive
O=C(O)c1cc(C(=O)O)cc([N+](=O)[O-])c1 | inactive | inactive | inactive | inactive | – | inactive | – | – | inactive | inactive | inactive | inactive | inactive | – | – | inactive | inactive | inactive
